# Sampled rows, rich in hits. Any-hit rate of the full collection: about 0.5%.
# MLL CXXC-DNA inh – blocks binding of human MLL CXXC domain to DNA; Potency, µM (doses to about 115 µM), for inactives: at the top dose activity change, negative = inhibition, actives largely listed as inhibitors; MLL-CXXC / FITC-HOXA9 DNA fluorescence polarization; Q03164; 290,000 compounds, 0.037% hits; active = well fitted inhibition curve with a large enough effect in the polarisation, with a control signal flat, not every such curve was filed as active; inconclusive = small, poorly fitted or top-dose-only effect, or effect the other way, or a change in a side signal; inactive = no such curve, though single readings can be large or run the other way; the % refers to the polarisation; also: potency is read from the fitted curve at half-maximal effect
#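 Fluorescence polarization: 7 uM MLL-CXXC (stock) preincubated 5 min with compounds, then 50 nM fluorescein-HOX-A9 DNA (stock) added; 30 min ambient. Buffer 50 mM Tris-HCl pH 7.5, 50 mM NaCl, 1 mM DTT, 0.05% BSA.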
# Menin MLL FP TR – inhibitors of human menin-MLL interaction, mutant MLL peptide | O00255 | Potency, µM (doses to about 61.6 µM), for inactives: top-dose FP activity change, negative = inhibition, usual class: inhibitors | Menin + Texas Red MLL mutant peptide, fluorescence polarization | 270,000 compounds, 0.23% hits; active = well fitted inhibition curve with a large enough effect in the polarisation, with a control signal flat, not every such curve was filed as active; inconclusive = small, poorly fitted or top-dose-only effect, or effect the other way, or a change in a side signal; inactive = no such curve, though single readings can be large or run the other way; the % refers to the polarisation; also: potency is read from the fitted curve at half-maximal effect; % of control where 0% means no effect
# GoLoco inh red – RGS12 GoLoco-Gai1 interaction inhibition. P63096. Potency, µM (highest dose often 61.6 µM), inactives show at the highest dose activity, negative = inhibition, hits mostly inhibitors. Gai1:RGS12 GoLoco peptide FP, rhodamine, 10 min. AID 880. 230,000 compounds, 0.44% hits; active = well fitted inhibition curve with a large enough effect, not every such curve was filed as active; inactive = no such curve, though single readings can be large or run the other way; also: potency is read from the fitted curve at half-maximal effect; % is scaled to controls: 0 for no effect and ±100 for the full control effect; nearly all actives have a fitted effect of over 30% in size
# TexasRed fluor – Texas Red fluorescence interference in TRb-SRC2 counter-screen | TRb/SRC2 Texas Red total fluorescence interference | 280,000 compounds, 0.29% hits | AID 1479 | Potency, µM (titrated, usually from 106 µM), for inactives: at the highest dose fluorescence change, negative = quenching; active = well fitted curve in either direction with a large enough effect; inconclusive = small, poorly fitted or top-dose-only effect; also: potency is read from the fitted curve at half-maximal effect; % is scaled to controls: 0 for no effect and ±100 for the full control effect
#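 Human TRb ligand-binding domain at 0.6 uM with 20 nM Texas Red SRC2 peptide in Tris buffer containing 1 uM T3 and 5% DMSO, incubated with compound 5 h at ambient temperature. Total fluorescence (555/632 nm) calculated as parallel + 2 × perpendicular.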
# Menin-MLL FL inh – inhibitors of human menin-MLL interaction, wild-type MLL peptide | Fluorescence polarization, fluorescein-MLL peptide displacement from menin | FP activity change, % at 61.4 µM | 290,000 tested, under 10 active | AID 1766; active = well fitted curve in the direction sought with a large enough effect in the polarisation, not every such curve was filed as active; inconclusive = small, poorly fitted or top-dose-only effect, or effect the other way, or a change in a side signal; inactive = no such curve, though single readings can be large or run the other way; the % refers to the polarisation; also: % of control where 0% means no effect
# TRb SRC2 PPI – inhibitors of human thyroid hormone receptor beta-SRC2 interaction; P10828; TRbeta-SRC2 peptide binding, fluorescence polarization; receptor liganded with 1 µM T3; Potency, µM (doses to about 106 µM), for the others: at the top dose activity change, negative = inhibition, usual class: inhibitors; 280,000 compounds, 0.065% hits; AID 1469; active = well fitted inhibition curve with a large enough effect; inconclusive = small, poorly fitted or top-dose-only effect, or effect the other way;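 also: potency is read from the fitted curve at half-maximal effect; plate controls were bound peptide for no effect and peptide without receptor for full effect; nearly all actives have a fitted effect of over 50% in size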
# Target sequence (P10828 whole entry, looked up): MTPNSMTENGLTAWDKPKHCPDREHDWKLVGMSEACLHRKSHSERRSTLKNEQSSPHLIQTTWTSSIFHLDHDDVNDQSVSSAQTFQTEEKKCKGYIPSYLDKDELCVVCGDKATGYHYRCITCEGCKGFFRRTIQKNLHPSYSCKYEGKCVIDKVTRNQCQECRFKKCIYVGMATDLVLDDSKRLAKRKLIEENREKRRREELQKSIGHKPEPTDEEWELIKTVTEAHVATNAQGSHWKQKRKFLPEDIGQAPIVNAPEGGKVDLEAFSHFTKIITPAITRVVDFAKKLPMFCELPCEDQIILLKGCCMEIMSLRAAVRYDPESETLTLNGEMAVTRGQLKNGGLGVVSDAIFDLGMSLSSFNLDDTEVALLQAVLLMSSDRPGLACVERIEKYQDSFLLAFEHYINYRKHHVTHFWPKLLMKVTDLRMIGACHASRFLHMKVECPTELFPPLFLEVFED
#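 Binding of a 20-amino-acid Texas Red SRC2 peptide (20 nM) to TRb ligand-binding domain (0.6 uM) with agonist T3 at 1 uM was followed by fluorescence polarization after a 5 hr room-temperature incubation.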
# Active calls of the source: *; ? = inconclusive; · = no result given; ! = repeats disagree; [ ] = remark or other dose.
SMILES,MLL CXXC-DNA inh,Menin MLL FP TR,GoLoco inh red,TexasRed fluor,Menin-MLL FL inh,TRb SRC2 PPI
COc1ccccc1NC(=O)c1sc2nc(-c3cc4cc(Cl)ccc4oc3=O)[nH]c(=O)c2c1C,·,·,·,18µM*[quencher],·,-11%
Fc1ccc(-c2cc(-c3ccc(F)cc3)c3c(n2)-c2cc(F)ccc2OC3)cc1,·,·,·,18µM*[quencher],·,-3%
CCN1CCN(c2oc(-c3ccc(COc4ccccc4C)o3)nc2C#N)CC1,·,·,·,28µM*[quencher],·,-11%
CN1C2CCC1CC(OC(=O)C(O)c1ccccc1)C2 (stereo not drawn),12%,0%,28µM*!,0%,3,3%
Cc1ccc(Cl)cc1N1CCN(S(=O)(=O)c2ccc3c(c2)CC(C)N3C(=O)C2CCC2)CC1 (stereo not drawn),·,·,·,16µM*[quencher],·,-13%
O=C(Nc1ccccc1)/C(=C\c1cccs1)NC(=O)c1ccccc1,9%,?,-8%,0.028µM*[quencher],8,-13%
O=C1CC(c2ccc(Cl)cc2)c2cc3c(cc2N1)OCCO3 (stereo not drawn),·,·,·,-1%,·,1%
CC[C@H](C)[C@H](NC(=O)[C@H](Cc1ccc(O)cc1)NC(=O)[C@@H](NC(=O)[C@H](CCCNC(=N)N)NC(=O)[C@@H](N)CC(=O)O)C(C)C)C(=O)N[C@@H](Cc1cnc[nH]1)C(=O)N1CCC[C@H]1C(=O)N[C@@H](Cc1ccccc1)C(=O)N[C@@H](Cc1cnc[nH]1)C(=O)N[C@@H](CC(C)C)C(=O)N[C@@H](CC(C)C)C(=O)N[C@H](C(=O)N[C@@H](Cc1ccc(O)cc1)C(=O)N[C@@H](CO)C(=O)O)C(C)C,·,12%,·,-5%,-1,-2%
COc1ccc(C(=O)Nc2ccccc2C(=O)N/N=C/c2cccc3ccccc23)cc1,31%,28µM*,6%,-1%,6,-2%
O=C(Nc1cccc(C(F)(F)F)c1)c1ccc2nc(-c3ccco3)c(-c3ccco3)nc2c1,4%,·,49%,8.9µM*[quencher],?,?
CCc1ccc(C(=O)c2cn(CC(=O)Nc3cccc(C)c3C)c3nc(C)ccc3c2=O)cc1,·,·,·,-2%,·,4%
CCc1ccc(CNC(=O)c2cc3cc(S(=O)(=O)N4CCCCC4)ccc3n2C)cc1,·,·,·,0%,·,3%
COc1ccccc1-c1csc(NC(=O)c2cc(-c3cccs3)nc3ccccc23)n1,11%,8.9µM*,0%,0%,7,6%
c1ccc2[nH]c(-c3ccnc4ccccc34)nc2c1,3%,17%,25µM*!,-4%,-7,-3%
Cc1ccc(NC(=O)CSc2nnc(-c3ccco3)c(-c3ccco3)n2)cc1,-20%,?,11%,?,11,1%
COC(=O)c1cc2sc(Cl)cc2n1Cc1nc(-c2ccccc2F)oc1C,·,·,·,25µM*[quencher],·,-15%
COCCNC(=O)C1CCN(C(=O)c2cc3sccc3n2Cc2ccc(Cl)cc2)CC1,·,·,·,28µM*[quencher],·,-6%
CCCCCC1OC1C/C=C\C/C=C\C/C=C\CCCC(=O)O (stereo not drawn),·,-3%,6%,-2%,8,0%
COC(=O)c1c(NC(=O)Cc2coc3cc(C)ccc23)sc2c1CCC2,·,·,·,3.5µM*[quencher],·,20%[53 µM]
O=C(CN1C(=O)C(=O)N(Cc2ccccc2)C1=O)Nc1cc(Cl)cc(Cl)c1,2%,·,-2%,-6%,-1,-3%
COc1ccc(-c2noc(N3CCC(C(=O)N4CCN(c5ccccc5F)CC4)CC3)n2)cc1,·,·,·,56µM*[quencher],·,?
CCCCC/C=C\C/C=C\CCCCCCCC(=O)OC,·,·,·,3%[201 µM],·,5%[201 µM]
CCOC(=O)C1CCCN(C(=O)c2cccc(NC(=O)c3nsc4ccccc34)c2)C1 (stereo not drawn),·,·,·,0%,·,-6%
O=C1NC(=Nc2ccccc2)S/C1=C\c1cccs1,-6%,·,-1%,-2%,1,8%
C[n+]1cccc(C(=O)NCC2CCCO2)c1 (stereo not drawn),-1%,-16%,1.8µM*,-1%,6,-4%
COc1ccccc1CNS(=O)(=O)c1ccc2c(c1)CC(C)N2C(=O)C1CC1 (stereo not drawn),-6%,10%,·,·,-3,·
COCCCNC(=O)/C(C#N)=C/c1c(N2CCN(C)CC2)nc2c(C)cccn2c1=O,5%,15%,·,·,-10,·
O=S(=O)(c1ccc2ccccc2c1)N1CCOCC1,17%,-1%,·,·,1,·
CCn1cnc2cc(NCc3ccccc3Cl)ccc21,12%,6%,·,·,5,·
COCCCn1c(=O)c2sccc2n2c(CCCC(=O)NC3CCC(C)CC3)nnc12 (stereo not drawn),·,·,·,-3%,·,-2%
